Most compounds without a hit are left out; they make up all but 19% or so of the library.
IL-1B inflam inh – qHTS for Inhibitors of Inflammasome Signaling: IL-1-beta AlphaLISA Primary Screen; THP-1 LPS/ATP IL-1B secretion, AlphaLISA, 16 h; stronger effect = lower value; activity change, % at 57.5 µM; 360,000 tested, 4.7% active; AID 743279, 2014; in the data active means activity change below about -50%; inconclusive means mostly about -30% to -49%
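THP-1 cells pretreated 1 hr with compounds (up to 57.5 uM final), then stimulated with LPS (250 ng/mL final) plus ATP (1.25 mM final); secreted IL-1B measured by AlphaLISA after 16 hr, decreased signal indicating inhibition.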
TDP1 cell noCPT – qHTS for Inhibitors of human tyrosyl-DNA phosphodiesterase 1 (TDP1): qHTS in cells in absence of CPT; DT40 Tdp1-/- hTDP1 cells, no CPT, ATP luminescence, 48 h; Potency, µM (highest dose often 46.2 µM), for the others: top-dose activity change, negative = growth inhibition, usual class: inhibitors; 420,000 tested, 15% active; further: potency means the concentration at half of the fitted maximal effect; nearly all actives have a fitted effect of over 55% in size
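Chicken DT40 Tdp1-/- cells stably complemented with human TDP1 were seeded at 400 cells/well with DMSO in place of 20 nM camptothecin. After compound pinning, cells grew at least 48 hr at 37 °C; viability read by CellTiter-Glo luminescence.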
HT1080 IDH1KD tx – qHTS for induction of synthetic lethality in tumor cells producing 2HG: qHTS for the HT-1080-IDH1KD cell line; HT-1080 IDH1 knockdown viability, ATP luminescence, 48 h; Potency, µM (highest dose often 46.1 µM), inactives show at the top dose activity, negative = toxicity, most hits filed as cytotoxic; 360,000 tested, 2% active; AID 686971, 2013;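 further: potency means the concentration at half of the fitted maximal effect; 0% = DMSO wells and -100% = cell-free medium wells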
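Knockdown cells (IDH1KD HT-1080) received compounds 2 h after plating at 750 cells/well and were kept 48 h at 37 °C in 5% FBS RPMI. A CellTiter-Glo luminescence read gave % activity for curve fitting.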
TDP1 cell CPT – qHTS for Inhibitors of human tyrosyl-DNA phosphodiesterase 1 (TDP1): qHTS in cells in presence of CPT. chicken DT40 Tdp1-/-;hTDP1 cells + 20 nM CPT, ATP luminescence, 48 h. Potency, µM (doses to about 46.2 µM), inactives show at the highest dose activity change, negative = growth inhibition, usual class: inhibitors. AID 686979, 2013. 420,000 tested, 12% active; further: potency means the concentration at half of the fitted maximal effect; nearly all actives have a fitted effect of over 55% in size
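Chicken DT40 Tdp1-/- cells stably complemented with human TDP1 were seeded at 400 cells/well in medium containing 20 nM camptothecin, exposed to pin-transferred compounds, and grown at 37 °C for at least 48 hr. Viability was read as ATP luminescence.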
HT1080NT lethal – qHTS for induction of synthetic lethality in tumor cells producing 2HG: qHTS for the HT-1080-NT fibrosarcoma cell line | HT-1080-NT fibrosarcoma viability, CellTiter-Glo ATP luminescence, 48 h | Potency, µM (series often up to 46.1 µM), inactives show top-dose activity, negative = less viability, hits mostly cytotoxic | 360,000 tested, 1.6% active;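 further: NT is the 2HG producing partner of a matched IDH1 knockdown line; potency means the concentration at half of the fitted maximal effect; 0% = DMSO-treated cells and -100% = media-only wells without cells; nearly all actives have a fitted effect of over 55% in size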
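Luminescent CellTiter-Glo readout after 48 hours of compound exposure at 37 degrees C defined viability of HT-1080-NT cells. Activity was normalized to DMSO wells and cell-free media wells; concentration-response curves were fitted and assigned curve classes.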
* hit, by the source's call; ? = inconclusive; nt = no result given; [ ] = remark or other dose. Unless noted, the call rests on the fitted dose curve; in most records, active means well fitted curve in the direction sought with a large enough effect; inconclusive means small, poorly fitted or top-dose-only effect, or another doubt; inactive means no such curve, though single readings can be large; an effect the other way counts as inactive or inconclusive. Unless noted, on the % scale 0 is the no-effect control and ±100 the full control effect.

SMILES	IL-1B inflam inh	TDP1 cell noCPT	HT1080 IDH1KD tx	TDP1 cell CPT	HT1080NT lethal
CCN(c1ccccc1)c1nnc(NC(=O)Nc2ccc(C)cc2)s1	nt	16µM*	nt	13µM*	nt
COc1ccc(OC)c(CCNC(=O)CCC(=O)N2CCOc3ccc(C)cc32)c1	-23	?	5%	23µM*	11%
COc1ccc(/C(C)=N/NC(=S)NCCc2ccccc2)cc1	-9	?	0%	?	5%
CNC(=O)C1Cc2c(-c3ccc(Cl)cc3)ccnc2O1 (stereo not drawn)	4	?	0%	-28%	?
ClC(Cl)(c1nnnn1-c1ccccc1)c1nnnn1-c1ccccc1	-120*	2.6µM*	6.5µM*	1.3µM*	?
CCc1nc2ccc(C(=O)Nc3ccc(OC)c(OC)c3)cn2c1N(C)Cc1ccc(OC)cc1	?	?	-19%	?	-30%
COc1ccc(C2=NN3C(C2)c2ccccc2OC32C(=O)N(C)c3ccccc32)cc1 (stereo not drawn)	-5	21µM*	?	?	?
COc1ccc(NC(=O)C(NC(=O)Cc2cccs2)c2ccc(OC)cc2)cc1 (stereo not drawn)	nt	2%	nt	-8%	nt
CC(=O)C1=NN(c2ccccc2)C(c2cccs2)N1c1ccc(N(C)C)cc1 (stereo not drawn)	-72*	4µM*	2.5µM*	2.2µM*	7.1µM*
Nc1nc2n[nH]nc2c(=O)[nH]1	41	7.3µM*	0.12µM*	7.3µM*	?
CCOC(=O)Cn1nc(/C=C/c2ccc(C(C)C)cc2)ccc1=O	-28	?	-1%	15µM*	-3%
Cc1ccc(C(=O)O/N=C(\N)Cc2ccc([N+](=O)[O-])cc2)c(Cl)c1	?	23µM*	-2%	?	-4%
COc1ccc(Cl)c(-c2cc(C(=O)Nc3ccccc3)[nH]n2)c1	-51*	16µM*	-20%	23µM*	?
CC(C)c1ccc(NC(=O)C(c2ccccc2)N(Cc2ccco2)C(=O)CC2NC(=O)NC2=O)cc1 (stereo not drawn)	-56*	-7%	-3%	6%	-14%
c1ccc(CNc2ncnc3nc(N4CCOCC4)[nH]c23)cc1	nt	-17%	nt	?	nt
O=C1CCCC/C1=C/Nc1ccc(C(=O)O)cc1	-5	1%	4%	-6%	6%
C=CCOC(=O)C1=C(C)NC(SCC(=O)N(CC)CC)=C(C#N)C1c1ccco1 (stereo not drawn)	-13	?	10%	-11%	12%
Cc1ccnc(NS(=O)(=O)c2ccc(NC(=O)c3c(-c4ccccc4Cl)noc3C)cc2)n1	13	-8%	0%	-8%	0%
Nc1ccc(S(=O)(=O)Nc2nccc(/C=C/c3ccc(Cl)cc3Cl)n2)cc1	-10	-9%	-3%	-3%	2%
CC(=O)c1ccc(NC(=O)c2nc(-c3ccccc3)n(-c3ccccc3)n2)cc1	nt	21µM*	nt	?	nt
CC1=CC(=O)N(c2cccc3c(N4C(=O)C=C(C)C4=O)cccc23)C1=O	-81*	2.9µM*	26µM*	1.8µM*	1%
COc1ccc(CNC(=S)N/N=C(\C)c2ccc(OC)cc2)cc1	31	5.2µM*	?	12µM*	-14%
O=C(NCc1cccc(Cl)c1)c1cccc(C(F)(F)F)c1	-14	-22%	-5%	?	2%
O=C(/C=C/c1ccncc1)c1ccc(NC(=O)c2ccccc2F)cc1	-104*	2.9µM*	9.2µM*	4.1µM*	7.3µM*
CCCCOc1ccc(C(=O)NCc2nnnn2-c2ccc(C)c(C)c2)cc1	nt	?	nt	16µM*	nt
c1ccc(C[C@H]2CN=C(Nc3ccccc3)N2CC2CCCCC2)cc1	?	?	-15%	16µM*	?

High-throughput results from PubChem BioAssay.
